PubChem BioAssay (EPA / NIEHS)
A structure can be active in one record and inactive in another. Active and inactive are the calls of the source. How the source made its calls: active means hit-call score of the fitted dose curve at least 0.9, where 1 is the maximum; inactive means score below 0.9.

Experiment: ATG_MRE_CIS: Attagene CIS-FACTORIAL HepG2 Assay for human Metal Responsive Element (MRE) (AID 2282954)
Conditions: HepG2 MRE cis-reporter transcription, Attagene multiplex; actives raise or lower the signal
Procedure, shortened: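 Step one: transfect HepG2 with cis-regulated reporter units. Step two: dose 24 h. Step three: isolate RNA, RT-PCR, 6-FAM label, HpaI digest, capillary electrophoresis. Fit bidirectionally to DMSO.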

Row | Compound | outcome | AC50
1 | c1ccc2c(c1)sc1ccccc12 | inactive | –
2 | Nc1ccc(Cl)cc1 | inactive | –
3 | Nc1ccc2ccccc2c1 | inactive | –
4 | Nc1ccc([N+](=O)[O-])cc1Cl | inactive | –
5 | CCOP(=S)(OCC)SCSCC | – | 151 µM (active)
6 | CCOP(=S)(S)OCC | inactive | –
7 | OCC(F)(F)OC(F)(F)C(F)(F)OC(F)(F)C(F)(F)OC(F)(F)F | inactive | 75.7 µM (active)
8 | O=C(O)C(F)(F)C(F)(F)C(=O)O | inactive | –
9 | Cc1cc(C)c(C(=O)P(=O)(c2ccccc2)c2ccccc2)c(C)c1 | – | 17.9 µM (active)
10 | CC(C)(C)OOC(C)(C)C | inactive | –
11 | Cn1[nH]nnc1=S | inactive | –
12 | CCOP(=S)(Oc1ccc([N+](=O)[O-])cc1)c1ccccc1 (stereo not given) | inactive | –
13 | FC(F)(F)C(F)(C(F)(F)F)C(F)(F)C(F)(F)CC1CO1 (stereo not given) | inactive | –
14 | CCOC(=O)c1ccccc1N | inactive | –
15 | Oc1ccccc1Br | inactive | –
16 | CCOc1ccc(C(C)(C)COCc2cccc(Oc3ccccc3)c2)cc1 | inactive | –
17 | CCCCc1ccccc1 | inactive | –
18 | CC1=C(C(=O)Nc2ccccc2)S(=O)(=O)CCO1 | – | 9.73 µM (active)
19 | ClC(Cl)=C(c1ccc(Cl)cc1)c1ccccc1Cl | – | 100 µM (active)
20 | CCCCC(CC)COC(=O)c1c(Br)c(Br)c(Br)c(Br)c1C(=O)OCC(CC)CCCC (stereo not given) | inactive | –

Row | Compound | outcome | AC50
21 | OCC(F)(F)OC(F)(F)C(F)(F)OC(F)(F)C(F)(F)OC(F)(F)CO | inactive | –
22 | COP(=O)(O)OC | inactive | –
23 | Clc1ccc(Oc2ccccc2)cc1 | inactive | –
24 | N#Cc1ccc(O)cc1 | inactive | –
25 | O=C(O)C1C(C(=O)O)C2(Cl)C(Cl)=C(Cl)C1(Cl)C2(Cl)Cl (stereo not given) | inactive | –
26 | CC(O)C#N (stereo not given) | inactive | –
27 | CCN(CC)c1ccccc1 | inactive | –
28 | CC(C)Nc1ccc(Nc2ccccc2)cc1 | inactive | –
29 | OCC1CO1 (stereo not given) | inactive | –
30 | CCCCC(CC)COP(=O)(Oc1ccccc1)Oc1ccccc1 (stereo not given) | – | 50.1 µM (active)
31 | CCCCCCCc1ccc(O)cc1 | inactive | –
32 | ClC(Cl)c1ccccc1 | inactive | –
33 | COP(N)(=S)OC | inactive | –
34 | CCCCN(CCCC)N=O | inactive | –
35 | CC(C)(C)N(NC(=O)c1ccc(Cl)cc1)C(=O)c1ccccc1 | inactive | –
36 | c1ccc2c(c1)Nc1ccccc1S2 | inactive | –
37 | O=P(Oc1ccccc1)(Oc1ccccc1)Oc1ccccc1 | – | 33.4 µM (active)
38 | CCNc1nc(Cl)nc(NC(C)(C)C)n1 | inactive | –
39 | O=NN1CCCC1 | inactive | –
